In all, about 5,500 compounds went through this assay and about 2,000 (36%) were called active. Not shown: some 18% with an inconclusive outcome. The list shows a part of the results. Values without a mark were called inactive. No stated cut-off is given here; in the data, active means normalized growth mostly below about 0.91 (no sharp cut-off); inconclusive means no clear call, values can overlap the other calls; inactive means mostly above about 0.92.
Assay: chemical genetic growth profiling, strain panel (AID 1159580);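 further: tested at 20 µM; growth read once vehicle control cultures reached saturation at 30 °C; 1 = growth at the plate median or of vehicle wells; lower values mean less growth of the strain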
Details: growth OD

CC(=O)[C@@]1(O)CCC2C3CCC4=CC(=O)CC[C@]4(C)C3CC[C@@]21C (stereo partly drawn)
normalized growth (S. cerevisiae deletion strains, locus YJR066W, strain TOR1, hits give low values): 0.93 | normalized growth (S. cerevisiae deletion strains, locus YKL009W, strain mrt4, hits give low values): 0.995 | normalized growth (S. cerevisiae deletion strains, locus YKL068W, hits give low values): 1.01 | normalized growth (S. cerevisiae deletion strains, locus YKL085W, strain MDH1 (second series), hits give low values): 1.02 | normalized growth (S. cerevisiae deletion strains, locus YKL085W, strain MDH1, hits give low values): 1.02 | normalized growth (S. cerevisiae deletion strains, locus YKL160W, strain elf1, hits give low values): 0.997 | normalized growth (S. cerevisiae deletion strains, locus YKL190W, strain CNB1, hits give low values): 0.998 | normalized growth (S. cerevisiae deletion strains, locus YKR001C, strain vps1, hits give low values): 1.06 | normalized growth (S. cerevisiae deletion strains, locus YKR026C, strain gcn3, hits give low values): 0.966 | normalized growth (S. cerevisiae deletion strains, locus YKR091W, strain srl3, hits give low values): 0.991 | normalized growth (S. cerevisiae deletion strains, locus YLL001W, strain dnm1, hits give low values): 0.98 | normalized growth (S. cerevisiae deletion strains, locus YLL026W, hits give low values): 0.994 | normalized growth (S. cerevisiae deletion strains, locus YLL041C, strain sdh2, hits give low values): 0.99 | normalized growth (S. cerevisiae deletion strains, locus YLR027C, strain aat2, hits give low values): 1 | normalized growth (S. cerevisiae deletion strains, locus YLR039C, strain RIC1, hits give low values): 0.841 | normalized growth (S. cerevisiae deletion strains, locus YLR058C, strain SHM2, hits give low values): 0.987 | normalized growth (S. cerevisiae deletion strains, locus YLR102C, strain apc9, hits give low values): 1.01 | normalized growth (S. cerevisiae deletion strains, locus YLR113W, strain HOG1, hits give low values): 0.97 | normalized growth (S. cerevisiae deletion strains, locus YLR221C, strain rsa3, hits give low values): 1 | normalized growth (S. cerevisiae deletion strains, locus YLR258W, strain gsy2, hits give low values): 0.993 | normalized growth (S. cerevisiae deletion strains, locus YLR262C, strain YPT6 (second series), hits give low values): 0.823 (active) | normalized growth (S. cerevisiae deletion strains, locus YLR262C, strain YPT6, hits give low values): 0.805 | normalized growth (S. cerevisiae deletion strains, locus YLR268W, strain sec22, hits give low values): 1.01 | normalized growth (S. cerevisiae deletion strains, locus YLR320W, strain mms22, hits give low values): 0.939 | normalized growth (S. cerevisiae deletion strains, locus YLR330W, strain CHS5, hits give low values): 1 | normalized growth (S. cerevisiae deletion strains, locus YLR342W, strain FKS1 (second series), hits give low values): 0.987 | normalized growth (S. cerevisiae deletion strains, locus YLR342W, strain FKS1, hits give low values): 0.989 | normalized growth (S. cerevisiae deletion strains, locus YLR357W, strain rsc2, hits give low values): 1.01 | normalized growth (S. cerevisiae deletion strains, locus YLR370C, strain arc18, hits give low values): 0.984 | normalized growth (S. cerevisiae deletion strains, locus YLR371W, strain rom2, hits give low values): 1.01 | normalized growth (S. cerevisiae deletion strains, locus YLR384C, strain iki3, hits give low values): 1.01 | normalized growth (S. cerevisiae deletion strains, locus YLR418C, strain cdc73, hits give low values): 1.01 | normalized growth (S. cerevisiae deletion strains, locus YML016C, strain PPZ1, hits give low values): 0.986 | normalized growth (S. cerevisiae deletion strains, locus YML032C, strain rad52, hits give low values): 0.981 | normalized growth (S. cerevisiae deletion strains, locus YML120C, strain ndi1, hits give low values): 1.01 | normalized growth (S. cerevisiae deletion strains, locus YML124C, strain tub3, hits give low values): 1 | normalized growth (S. cerevisiae deletion strains, locus YMR058W, strain fet3, hits give low values): 0.996 | normalized growth (S. cerevisiae deletion strains, locus YMR078C, strain ctf18, hits give low values): 0.992 | normalized growth (S. cerevisiae deletion strains, locus YMR125W, strain sto1, hits give low values): 0.984 | normalized growth (S. cerevisiae deletion strains, locus YMR129W, hits give low values): 0.982 | normalized growth (S. cerevisiae deletion strains, locus YMR205C, strain PFK2, hits give low values): 0.957 | normalized growth (S. cerevisiae deletion strains, locus YMR223W, strain ubp8, hits give low values): 0.995 | normalized growth (S. cerevisiae deletion strains, locus YMR231W, strain pep5, hits give low values): 0.996 | normalized growth (S. cerevisiae deletion strains, locus YMR307W, strain GAS1, hits give low values): 0.97 | normalized growth (S. cerevisiae deletion strains, locus YNL067W, strain RPL9B, hits give low values): 0.999 | normalized growth (S. cerevisiae deletion strains, locus YNL071W, strain lat1, hits give low values): 1 | normalized growth (S. cerevisiae deletion strains, locus YNL183C, strain NPR1, hits give low values): 0.907 | normalized growth (S. cerevisiae deletion strains, locus YNL209W, strain ssb2, hits give low values): 0.995 | normalized growth (S. cerevisiae deletion strains, locus YNL233W, strain BNI4, hits give low values): 1 | normalized growth (S. cerevisiae deletion strains, locus YNL248C, strain rpa49, hits give low values): 0.999 | normalized growth (S. cerevisiae deletion strains, locus YNL250W, strain rad50, hits give low values): 1.01 | normalized growth (S. cerevisiae deletion strains, locus YNL271C, strain bni1, hits give low values): 1 | normalized growth (S. cerevisiae deletion strains, locus YNL298W, strain CLA4, hits give low values): 1.01 | normalized growth (S. cerevisiae deletion strains, locus YNL307C, strain MCK1, hits give low values): 1.01 | normalized growth (S. cerevisiae deletion strains, locus YNL322C, strain KRE1 (second series), hits give low values): 0.996 | normalized growth (S. cerevisiae deletion strains, locus YNL322C, strain KRE1, hits give low values): 0.994 | normalized growth (S. cerevisiae deletion strains, locus YNR049C, strain mso1, hits give low values): 0.988 | normalized growth (S. cerevisiae deletion strains, locus YNR052C, strain pop2, hits give low values): 1 | normalized growth (S. cerevisiae deletion strains, locus YOL012C, strain htz1): 0.769 | normalized growth (S. cerevisiae deletion strains, locus YOL147C, strain pex11, hits give low values): 1.01 | normalized growth (S. cerevisiae deletion strains, locus YOR001W, strain rrp6, hits give low values): 1 | normalized growth (S. cerevisiae deletion strains, locus YOR061W, strain CKA2, hits give low values): 0.993 | normalized growth (S. cerevisiae deletion strains, locus YOR069W, strain VPS5, hits give low values): 0.996 | normalized growth (S. cerevisiae deletion strains, locus YOR070C, strain gyp1, hits give low values): 0.994 | normalized growth (S. cerevisiae deletion strains, locus YOR080W, strain dia2, hits give low values): 0.991 | normalized growth (S. cerevisiae deletion strains, locus YOR083W, strain WHI5, hits give low values): 1 | normalized growth (S. cerevisiae deletion strains, locus YOR106W, strain vam3, hits give low values): 1.02 | normalized growth (S. cerevisiae deletion strains, locus YOR136W, strain idh2, hits give low values): 1.01 | normalized growth (S. cerevisiae deletion strains, locus YOR144C, strain elg1, hits give low values): 1 | normalized growth (S. cerevisiae deletion strains, locus YOR184W, strain ser1, hits give low values): 0.943 | normalized growth (S. cerevisiae deletion strains, locus YOR231W, strain MKK1, hits give low values): 0.965 | normalized growth (S. cerevisiae deletion strains, locus YOR265W, strain rbl2, hits give low values): 1 | normalized growth (S. cerevisiae deletion strains, locus YOR270C, strain vph1, hits give low values): 0.974 | normalized growth (S. cerevisiae deletion strains, locus YOR290C, strain snf2, hits give low values): 0.953 | normalized growth (S. cerevisiae deletion strains, locus YOR316C, strain cot1, hits give low values): 1 | normalized growth (S. cerevisiae deletion strains, locus YPL051W, strain arl3, hits give low values): 0.995 | normalized growth (S. cerevisiae deletion strains, locus YPL055C, strain LGE1, hits give low values): 1.02 | normalized growth (S. cerevisiae deletion strains, locus YPL078C, strain atp4, hits give low values): 0.997 | normalized growth (S. cerevisiae deletion strains, locus YPL106C, strain sse1, hits give low values): 1.02 | normalized growth (S. cerevisiae deletion strains, locus YPL240C, strain hsp82, hits give low values): 0.987 | normalized growth (S. cerevisiae deletion strains, locus YPL241C, strain CIN2, hits give low values): 0.995 | normalized growth (S. cerevisiae deletion strains, locus YPL256C, strain CLN2, hits give low values): 0.96 | normalized growth (S. cerevisiae deletion strains, locus YPR119W, strain clb2, hits give low values): 1 | normalized growth (S. cerevisiae deletion strains, locus YPR141C, strain kar3, hits give low values): 0.992 | normalized growth (S. cerevisiae deletion strains, locus YPR163C, strain tif3, hits give low values): 0.998 | normalized growth (S. cerevisiae deletion strains, locus YPR167C, strain met16, hits give low values): 1 | normalized growth (S. cerevisiae deletion strains, strain wtn01, hits give low values): 1.05 | normalized growth (S. cerevisiae strains, strain wild type, hits give low values): 0.991

Reference: PubChem BioAssay AID1159580 (chemical genetic matrix, 2015)
